# Inconclusive results are not listed. Where a call stands in place of a potency, no number is given. The source made the active and inactive calls. Unless noted, calls come from the whole dose curve; as a rule, active = well fitted curve in the direction sought with a large enough effect in the repeat runs; inconclusive = weak or mixed curves; inactive = no such curve, though single readings can be large; an effect the other way counts as inactive or inconclusive.
# Columns and labels:
# [1] = qHTS assay to identify small molecule antagonists of the estrogen receptor alpha (ER-alpha) signaling pathway using the BG1 cell line in the presence of 0.1 nM 17-beta-estradiol - cell viability counter screen (AID 1259241); note: nearly all actives have a fitted effect of over 40% in size
# In short: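 Measures cytotoxicity alongside the ER-alpha antagonist readout: VM7Luc4E2 cells, charcoal-stripped serum, 0.1 nM 17beta-estradiol final, 22 hr compound incubation at 37C, CellTiter-Fluor fluorescence.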
# [2] = qHTS assay to identify small molecule antagonists of the androgen receptor (AR) signaling pathway using the MDA cell line in the presence of 0.5 nM R1881 - cell viability counter screen (AID 1259242); note: nearly all actives have a fitted effect of over 45% in size
# In short: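 Counter screen for cytotoxicity run in the same wells as the AR antagonist reporter screen: MDA-kb2 cells were treated 16 hr with test compounds and 0.5 nM R1881, then live-cell protease activity was measured by fluorescence.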
# [3] = target: Androgen receptor (Homo sapiens) (UniProt P10275); assay: qHTS assay to identify small molecule antagonists of the androgen receptor (AR) signaling pathway using the MDA cell line in the presence of 0.5 nM R1881 (AID 1259243); note: nearly all actives have a fitted effect of over 50% in size
# Sequence of Androgen receptor (Homo sapiens) (P10275 whole entry, looked up): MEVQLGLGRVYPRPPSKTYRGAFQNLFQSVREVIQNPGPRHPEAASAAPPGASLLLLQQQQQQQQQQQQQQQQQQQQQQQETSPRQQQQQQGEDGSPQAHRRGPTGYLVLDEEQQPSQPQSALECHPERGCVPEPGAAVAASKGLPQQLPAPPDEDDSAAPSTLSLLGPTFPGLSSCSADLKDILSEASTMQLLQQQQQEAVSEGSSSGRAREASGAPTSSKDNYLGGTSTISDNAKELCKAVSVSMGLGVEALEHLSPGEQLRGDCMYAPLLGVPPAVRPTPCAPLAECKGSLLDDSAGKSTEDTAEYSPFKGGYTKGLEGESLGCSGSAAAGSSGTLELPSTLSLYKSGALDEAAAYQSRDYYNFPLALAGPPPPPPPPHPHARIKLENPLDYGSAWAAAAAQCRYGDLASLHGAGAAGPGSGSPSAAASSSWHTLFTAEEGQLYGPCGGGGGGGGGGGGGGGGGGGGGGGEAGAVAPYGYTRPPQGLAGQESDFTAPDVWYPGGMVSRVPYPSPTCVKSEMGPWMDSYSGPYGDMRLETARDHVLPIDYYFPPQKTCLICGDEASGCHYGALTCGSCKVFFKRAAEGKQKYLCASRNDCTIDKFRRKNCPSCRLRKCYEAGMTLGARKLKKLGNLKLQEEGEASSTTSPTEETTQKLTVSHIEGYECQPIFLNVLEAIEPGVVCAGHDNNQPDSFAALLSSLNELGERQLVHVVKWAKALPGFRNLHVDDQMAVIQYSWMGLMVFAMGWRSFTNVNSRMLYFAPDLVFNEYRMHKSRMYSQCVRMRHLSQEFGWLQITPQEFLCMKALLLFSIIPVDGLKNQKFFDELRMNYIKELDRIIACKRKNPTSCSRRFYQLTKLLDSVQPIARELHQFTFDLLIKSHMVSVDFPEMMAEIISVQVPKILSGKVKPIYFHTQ
# In short: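 Luciferase luminescence is the read-out: compounds are tested for suppressing 0.5 nM R1881-driven MMTV reporter activity in MDA-kb2 cells after 16 hr at 37C.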
# [4] = target: Estrogen receptor (Homo sapiens) (UniProt P03372); assay: qHTS assay to identify small molecule antagonists of the estrogen receptor alpha (ER-alpha) signaling pathway using the BG1 cell line in the presence of 0.1 nM 17-beta-estradiol (AID 1259244); note: nearly all actives have a fitted effect of over 50% in size
# Sequence of Estrogen receptor (Homo sapiens) (P03372 whole entry, looked up): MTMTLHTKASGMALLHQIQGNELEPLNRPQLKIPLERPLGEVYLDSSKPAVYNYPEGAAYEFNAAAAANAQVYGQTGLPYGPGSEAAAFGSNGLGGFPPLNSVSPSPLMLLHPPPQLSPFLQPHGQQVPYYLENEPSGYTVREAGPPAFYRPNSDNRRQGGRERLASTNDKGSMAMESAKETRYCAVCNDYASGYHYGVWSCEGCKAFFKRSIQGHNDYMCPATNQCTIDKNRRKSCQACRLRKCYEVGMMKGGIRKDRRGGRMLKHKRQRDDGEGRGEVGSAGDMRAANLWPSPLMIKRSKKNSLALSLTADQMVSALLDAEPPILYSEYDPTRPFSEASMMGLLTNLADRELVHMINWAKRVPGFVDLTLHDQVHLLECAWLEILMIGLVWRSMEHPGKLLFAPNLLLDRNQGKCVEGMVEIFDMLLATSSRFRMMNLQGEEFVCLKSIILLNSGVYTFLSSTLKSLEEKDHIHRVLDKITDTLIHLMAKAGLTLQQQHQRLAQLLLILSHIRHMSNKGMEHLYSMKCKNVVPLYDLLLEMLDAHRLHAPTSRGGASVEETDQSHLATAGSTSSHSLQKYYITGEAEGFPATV
# In short: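 Cells: VM7Luc4E2, endogenous ER-alpha, 4x ERE-luc stable. Pre-culture 5 d, phenol red-free, charcoal-stripped FBS. Plated 24 h, compound + E2 0.1 nM final, 22 h 37C/5% CO2. Readout ONE-Glo luminescence.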
# [5] = qHTS assay to identify small molecule phospholipidosis (PLD) inducers (AID 1259344; active = well fitted curve in the direction sought with a large enough effect; an effect the other way counts as inactive or inconclusive)
# In short: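 Phospholipidosis is scored by imaging LipidTOX-stained pits in HepG2 cells exposed to compound for 24 h at 37 C; pit counts and integrated intensities per well and per cell serve as outputs.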
# [6] = qHTS assay to identify small molecule HDAC inhibitors (AID 1259364); note: nearly all actives have a fitted effect of over 45% in size; note: potency is the fitted concentration of half-maximal effect
# In short: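 Luminescence from a cell-permeant luminogenic class I/II HDAC substrate reports endogenous deacetylase activity in intact HCT-116 cells treated with compounds for 2 h.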
# [7] = qHTS assay to identify small molecule HDAC inhibitors - cell viability counter screen (AID 1259365); note: series mostly up to about 92 µM; nearly all actives have a fitted effect of over 50% in size
# In short: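 Following a 2hr exposure of overnight-plated wild-type HCT-116 cells to DMSO-delivered compounds, CellTiter-Glo was added and luminescence recorded after 30min at room temperature.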
# [8] = qHTS assay to identify small molecule agonists of the sonic hedgehog signaling (Shh) pathway - cell viability counter screen (AID 1259366); note: nearly all actives have a fitted effect of over 50% in size
# In short: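 After a 4hr attachment at 37C, NIH/3T3 cells bearing an integrated Gli1-driven luciferase reporter were dosed with compounds. Treatment lasted 24hr, with the final hour including CellTiter-Fluor for a fluorescence viability measurement.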
# [9] = qHTS assay to identify small molecule antagonists of the sonic hedgehog signaling (Shh) pathway - cell viability counter screen (AID 1259367); note: nearly all actives have a fitted effect of over 55% in size
# In short: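 Cells: 3T3 Gli1-Luc, 2,000/well, 4 hr pre-incubation. Compounds in DMSO, then conditioned medium. Incubation 24 hr, 37C, 5% CO2. CellTiter-Fluor at 23 hr, 1 hr, fluorescence.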
# [10] = qHTS assay to identify small molecule agonists of the sonic hedgehog signaling (Shh) pathway (AID 1259368; calls by dose curve;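 note: NIH/3T3-derived 3T3Gli1-Luc cells carrying a stable Gli1-driven firefly luciferase reporter; series mostly up to about 92 µM; nearly all actives have a fitted effect of over 15% in size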)
# In short: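 3T3Gli1-Luc (NIH/3T3 clone, stable Gli1-Luc); 4 hr pre-incubation, then cpd in DMSO 24 hr, 37 C/5% CO2; luciferase reagent 30 min RT; luminescence.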
# [11] = qHTS assay to identify small molecule antagonists of the sonic hedgehog signaling (Shh) pathway (AID 1259369; calls by dose curve; note: nearly all actives have a fitted effect of over 45% in size)
# In short: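 3T3Gli1-Luc, conditioned-medium-stimulated, 24hr cpd, 37C/5% CO2; Gli1-driven firefly Luc luminescence after 30min RT with luciferase reagent. Cells plated 4hr before cpd.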
# [12] = target: Estrogen receptor beta (Homo sapiens) (UniProt Q92731); assay: qHTS assay to identify small molecule agonists of the estrogen receptor beta (ER-beta) signaling pathway (AID 1259377; active = well fitted activation curve with a large enough effect in the signal ratio in the repeat runs, not every such curve was filed as active; the % refers to the signal ratio)
# Sequence of Estrogen receptor beta (Homo sapiens) (Q92731 whole entry, looked up): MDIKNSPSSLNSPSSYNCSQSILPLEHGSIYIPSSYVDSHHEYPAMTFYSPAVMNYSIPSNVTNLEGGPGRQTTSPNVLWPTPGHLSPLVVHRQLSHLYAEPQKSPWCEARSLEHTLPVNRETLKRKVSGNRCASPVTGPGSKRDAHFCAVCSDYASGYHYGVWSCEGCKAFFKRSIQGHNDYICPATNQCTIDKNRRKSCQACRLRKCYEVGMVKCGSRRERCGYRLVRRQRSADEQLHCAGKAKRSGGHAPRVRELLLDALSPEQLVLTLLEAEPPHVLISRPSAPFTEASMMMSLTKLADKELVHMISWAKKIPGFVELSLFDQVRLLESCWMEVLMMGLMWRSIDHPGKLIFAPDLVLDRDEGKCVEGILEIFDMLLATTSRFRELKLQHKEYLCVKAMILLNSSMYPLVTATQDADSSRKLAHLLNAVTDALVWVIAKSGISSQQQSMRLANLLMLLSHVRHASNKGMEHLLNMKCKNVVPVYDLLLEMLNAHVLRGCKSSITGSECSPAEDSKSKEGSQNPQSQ
# In short: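 In HEK293T cells bearing a UAS-beta-lactamase reporter under ER-beta control, DMSO-delivered compounds were incubated for 16 hr at 37C. Activity was detected as fluorescence 2 hours after LiveBLAzer B/G FRET substrate addition.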
# [13] = target: Estrogen receptor beta (Homo sapiens) (UniProt Q92731); assay: qHTS assay to identify small molecule antagonists of the estrogen receptor beta (ER-beta) signaling pathway (AID 1259378; active = well fitted inhibition curve with a large enough effect in the signal ratio in the repeat runs, not every such curve was filed as active; the % refers to the signal ratio)
# In short: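 Antagonist mode: compounds added to beta-lactamase reporter HEK293T ER-beta-UAS cells stimulated with E2 (1nM final), 16 hr at 37C. LiveBLAzer B/G FRET substrate, 2 hours room temperature, fluorescence read-out.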
# [14] = qHTS assay to identify small molecule agonists of the androgen receptor (AR) signaling pathway in the presence of an antagonist - cell viability counter screen (AID 1259379);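 note: MDA-kb2 human breast cancer cells carrying an MMTV luciferase reporter; series mostly up to about 92 µM; nearly all actives have a fitted effect of over 25% in size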
# In short: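 Cells: MDA-kb2 (MMTV-luc, AR and GR elements), 3,000/well, 5 hr settle. Added: nilutamide 3.0uM final, then compounds (15 conc.). Incubation: 16 hr, 37C, no CO2. Read-out: CellTiter-Fluor, 1 hr, fluorescence.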
# [15] = qHTS assay to identify small molecule agonists of the estrogen receptor beta (ER-beta) signaling pathway - cell viability counter screen (AID 1259380); note: nearly all actives have a fitted effect of over 30% in size
# In short: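 HEK293T ER-beta-UAS-bla; 2% CS-FBS; 6 hr pre-plate, 16 hr cpd at 37C/5% CO2; LiveBLAzer read first, then CellTiter-Glo 30 min RT, luminescence.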
# [16] = target: Androgen receptor (Homo sapiens) (UniProt P10275); assay: qHTS assay to identify small molecule agonists of the androgen receptor (AR) signaling pathway in the presence of an antagonist (AID 1259381; calls by dose curve; note: nearly all actives have a fitted effect of over 15% in size)
# In short: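 MDA-kb2 cells, 3,000/well, rested 5hr at 37C/0% CO2 → nilutamide 3.0uM final or buffer → compounds, 15 conc. → 16hr at 37C → ONE-Glo, 30min RT → luminescence.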
# [17] = qHTS assay to identify small molecule antagonists of the estrogen receptor beta (ER-beta) signaling pathway - cell viability counter screen (AID 1259382);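 note: HEK293T cells carrying ER-beta-UAS-bla reporter stimulated with estradiol; series mostly up to about 92 µM; nearly all actives have a fitted effect of over 55% in size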
# In short: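 Cells: ER-beta-UAS-bla HEK293T, 2,000/well, 2% CS-FBS, 6 hr settle. Cpd + E2 (1nM final), 16 hr, 37C/5% CO2. Bla FRET substrate 2 hr RT, then CellTiter-Glo 30 min RT, luminescence.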
# [18] = target: Estrogen receptor (Homo sapiens) (UniProt P03372); assay: qHTS assay to identify small molecule agonists of the estrogen receptor alpha (ER-alpha) signaling pathway in the presence of an antagonist (AID 1259383; calls by dose curve; note: top concentration of the series differs between compounds; nearly all actives have a fitted effect of over 15% in size)
# In short: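 VM7Luc4E2, endog. ER-alpha + 4×ERE-luc; charcoal-stripped FBS, phenol red-free, 5 d; 24hr plating; +10.0nM ICI-182,780 (final); cpds 15 conc, 22hr, 37C/5% CO2; ONE-Glo luminescence.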
# [19] = qHTS assay to identify small molecule agonists or antagonists of the thyroid stimulating hormone receptor (TSHR) signaling pathway - wild type cell line counter screen (AID 1259384; calls by dose curve)
# In short: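 Counter screen in untransfected Hek293: compounds (15-point titration, triplicate) plus phosphodiesterase inhibitor Ro20-1724 added after 18 h plating; 30 min RT. Intracellular cAMP via competitive d2/cryptate immunoassay, 1 h incubation.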
# [20] = target: Thyrotropin receptor (Homo sapiens) (UniProt P16473); assay: qHTS assay to identify small molecule antagonists of the thyroid stimulating hormone receptor (TSHR) signaling pathway (AID 1259385; calls by dose curve; note: nearly all actives have a fitted effect of over 20% in size)
# Sequence of Thyrotropin receptor (Homo sapiens) (P16473 whole entry, looked up): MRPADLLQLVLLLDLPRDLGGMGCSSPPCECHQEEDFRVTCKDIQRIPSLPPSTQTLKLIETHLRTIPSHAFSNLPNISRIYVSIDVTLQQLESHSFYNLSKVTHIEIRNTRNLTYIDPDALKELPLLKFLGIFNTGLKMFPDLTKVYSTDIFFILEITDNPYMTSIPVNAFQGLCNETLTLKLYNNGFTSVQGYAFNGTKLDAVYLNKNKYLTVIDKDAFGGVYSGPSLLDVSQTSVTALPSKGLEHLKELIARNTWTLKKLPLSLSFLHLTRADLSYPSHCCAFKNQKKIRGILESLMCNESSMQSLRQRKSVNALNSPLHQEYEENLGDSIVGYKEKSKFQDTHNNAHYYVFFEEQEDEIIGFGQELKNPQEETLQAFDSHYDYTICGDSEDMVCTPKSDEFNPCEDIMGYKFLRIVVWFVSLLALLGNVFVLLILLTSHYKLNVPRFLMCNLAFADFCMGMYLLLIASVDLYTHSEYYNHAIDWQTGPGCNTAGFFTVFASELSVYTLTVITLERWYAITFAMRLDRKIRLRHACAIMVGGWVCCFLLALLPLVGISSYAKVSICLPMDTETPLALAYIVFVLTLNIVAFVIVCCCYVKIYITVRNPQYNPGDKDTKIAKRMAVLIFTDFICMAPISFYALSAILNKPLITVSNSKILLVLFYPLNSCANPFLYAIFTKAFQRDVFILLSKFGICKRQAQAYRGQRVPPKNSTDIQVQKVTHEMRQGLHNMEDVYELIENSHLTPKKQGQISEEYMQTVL
# In short: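 Antagonist mode: compound-treated TSHR-expressing HEK293 cells were stimulated with 1.5 ng/mL TSH (final) in presence of Ro20-1724 for 30 min at RT. HTRF cAMP detection after 1 h; each compound tested at 15 concentrations, triplicate.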
SMILES,Potency [1],Potency [2],Potency [3],Potency [4],outcome [5],Potency [6],outcome [7],Potency [8],Potency [9],outcome [10],Potency [11],Potency [12],Potency [13],Potency [14],Potency [15],Potency [16],outcome [17],Potency [18],outcome [19],outcome [20]
CC(=O)Oc1ccc(C)cc1,inactive,inactive,inactive,inactive,inactive,inactive,inactive,inactive,inactive,inactive,inactive,inactive,inactive,inactive,inactive,inactive,inactive,inactive,–,–
CN1C(=O)CC[C@H]1c1cccnc1,inactive,inactive,–,–,inactive,inactive,inactive,inactive,inactive,inactive,inactive,inactive,–,inactive,–,–,–,–,inactive,inactive
CCCCCCO,inactive,inactive,–,inactive,–,inactive,inactive,inactive,inactive,inactive,inactive,–,–,inactive,inactive,–,–,inactive,inactive,inactive
CCCCCC(=O)O,–,inactive,inactive,inactive,–,inactive,inactive,inactive,inactive,inactive,inactive,inactive,–,inactive,inactive,inactive,inactive,inactive,inactive,inactive
CCOC(=O)c1ccc(N)cc1,inactive,inactive,–,–,inactive,inactive,inactive,inactive,inactive,inactive,inactive,inactive,–,inactive,inactive,–,inactive,–,inactive,inactive
CC1(C)OC[C@@H]2O[C@@]3(C(=O)O)OC(C)(C)O[C@H]3[C@@H]2O1,inactive,inactive,–,–,inactive,inactive,inactive,inactive,inactive,inactive,inactive,inactive,inactive,inactive,–,–,–,–,inactive,inactive
CCCCCCCCCCN,inactive,inactive,–,–,–,inactive,inactive,inactive,inactive,inactive,inactive,inactive,inactive,inactive,inactive,–,–,–,inactive,inactive
N[C@H](Cc1c[nH]c2ccccc12)C(=O)O,inactive,inactive,–,–,inactive,inactive,inactive,inactive,inactive,inactive,inactive,inactive,–,inactive,inactive,–,inactive,–,inactive,inactive
C=CCCCCCCCCC(=O)O,inactive,inactive,–,–,inactive,inactive,inactive,inactive,inactive,inactive,inactive,inactive,–,inactive,–,–,inactive,–,inactive,inactive
O=C(OCC1CCC2OC2C1)C1CCC2OC2C1 (stereo not drawn),inactive,inactive,–,inactive,–,inactive,inactive,–,–,inactive,inactive,–,–,inactive,inactive,–,–,inactive,inactive,inactive
CCOCC(=O)O,inactive,inactive,–,inactive,–,inactive,inactive,inactive,inactive,inactive,inactive,–,–,inactive,inactive,–,inactive,inactive,inactive,inactive
CN(C)CCOC(=O)COc1ccc(Cl)cc1,inactive,inactive,–,–,inactive,inactive,inactive,inactive,inactive,inactive,inactive,inactive,–,inactive,–,–,inactive,–,inactive,inactive
Nc1nc(N)nc(-c2ccccc2)n1,inactive,inactive,–,inactive,–,inactive,inactive,inactive,inactive,inactive,–,inactive,inactive,inactive,–,–,inactive,inactive,inactive,inactive
CC(=O)c1ccc(O)cc1,inactive,inactive,–,inactive,–,inactive,inactive,inactive,inactive,inactive,inactive,–,–,inactive,inactive,–,inactive,inactive,inactive,inactive
NCCNCCN,inactive,inactive,–,–,inactive,inactive,inactive,inactive,inactive,inactive,inactive,inactive,–,inactive,–,–,inactive,–,–,–
O=C1c2ccccc2CCc2ccccc21,inactive,inactive,–,–,–,27.9 µM (active),inactive,inactive,inactive,inactive,inactive,inactive,inactive,inactive,inactive,–,inactive,–,inactive,inactive
C=C(C)CNCC,inactive,inactive,–,–,–,inactive,inactive,inactive,inactive,inactive,inactive,–,–,inactive,–,–,–,–,inactive,inactive
COCCCN,inactive,inactive,–,inactive,–,inactive,inactive,inactive,inactive,inactive,inactive,–,–,inactive,inactive,–,inactive,inactive,inactive,inactive
CC(=O)CCC=C(C)C,inactive,inactive,–,inactive,–,inactive,inactive,inactive,inactive,inactive,inactive,–,–,inactive,inactive,–,inactive,inactive,inactive,inactive
